# Hits are enriched below; roughly 6.1% of the tested compounds scored in any of these assays.
# Luciferase inh: blocks Photinus pyralis firefly luciferase activity; P08659; purified firefly luciferase, luminescence, 8 min; Potency, µM (series often up to 57.1 µM), for the others: top-dose activity change, negative = inhibition, actives largely listed as inhibitors; hit rate 2.2% among 72,000; also: % is scaled to controls: 0 for no effect and ±100 for the full control effect; nearly all actives have a fitted effect of over 40% in size
#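 Substrate buffer containing 10 uM ATP (pH 7.2 imidazole, Mg2+, KCl, detergent, BSA) is dispensed, compound pinned in, then luciferase/luciferin detector mix added. After 8 min at ambient temperature, light output is measured.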
# GBA mod: modulators of human glucocerebrosidase; P04062; hit rate 1.1% among 48,000; AID 360; purified enzyme, resorufin glucoside fluorescence (screen aimed at inhibitors), 20 min; Potency, µM; in the data active = potency below about 15 µM; inconclusive = mostly about 16 µM to 33 µM;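 also: the screen sought inhibitors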
# Target sequence (P04062 whole entry, looked up): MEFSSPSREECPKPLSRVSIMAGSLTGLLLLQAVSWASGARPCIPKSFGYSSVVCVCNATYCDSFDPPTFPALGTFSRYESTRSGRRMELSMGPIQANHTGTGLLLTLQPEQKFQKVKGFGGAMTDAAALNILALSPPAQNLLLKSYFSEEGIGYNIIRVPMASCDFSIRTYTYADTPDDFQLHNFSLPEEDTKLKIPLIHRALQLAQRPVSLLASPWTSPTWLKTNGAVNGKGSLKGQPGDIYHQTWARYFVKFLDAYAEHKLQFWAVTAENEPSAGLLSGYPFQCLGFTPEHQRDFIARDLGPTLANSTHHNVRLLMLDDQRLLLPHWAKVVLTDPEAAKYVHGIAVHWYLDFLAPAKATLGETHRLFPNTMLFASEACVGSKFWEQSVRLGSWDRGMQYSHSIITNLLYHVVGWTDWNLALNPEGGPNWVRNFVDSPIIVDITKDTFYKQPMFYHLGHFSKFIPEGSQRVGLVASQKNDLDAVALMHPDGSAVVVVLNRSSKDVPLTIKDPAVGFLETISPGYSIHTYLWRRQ
#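 Normal human glucocerebrosidase (0.2 nM final) was assayed with resorufin β-D-glucopyranoside (30 uM final) in 50mM citric acid/KH2PO4, 10mM sodium taurocholate, 0.01% tween-20, pH 5.9. Compounds were titrated; fluorescence (Ex 548, Em 600) read after 20 min at RT.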
# HEK293 cAMP ctrl: counter-screen for TSHR agonists: cAMP increase in parental HEK293; parental HEK293 CNG cAMP sensor, membrane potential fluorescence; AID 938; hit rate 2.5% among 73,000; Potency, µM (titrated, usually from 57.1 µM), without a hit: top-dose activation, hits mostly activators; also: % of control where 0% means no effect; nearly all actives have a fitted effect of over 55% in size
#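 Parental HEK 293 cells stably expressing a modified CNG channel (no TSHR) report cAMP rise as membrane depolarization. Membrane potential dye with 100 uM RO 20-1724 was loaded for 60 min at room temperature, then compound added for 30 min; fluorescence read at 590 nm.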
# TSHR ag: activates the human thyroid stimulating hormone receptor. AID 926. Potency, µM (series often up to 57.1 µM), for the others: at the highest dose activation, usual class: activators. hit rate 0.48% among 73,000. HEK293-CNG-TSHR cells (CNG channel as cAMP sensor), membrane potential dye, cAMP; active = well fitted activation curve with a large enough effect in the main read-out, with a control signal flat, not every such curve was filed as active; inconclusive = small, poorly fitted or top-dose-only effect, or a change in a side signal; inactive = no such curve, though single readings can be large or run the other way; % of control where 0% means no effect;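 also: the control signal comes from parental cells without the receptor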
#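 HEK 293 cells stably expressing TSHR and a modified CNG channel, with CNG-only parental cells as counterscreen, were preloaded 60 min at room temperature with membrane potential dye containing 100 uM RO 20-1724. Compound exposure was 30 min, and depolarization was read as fluorescence at 590 nm.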
# ERK AVP inh: inhibitors of vasopressin-stimulated ERK signaling pathway. HEK293-V1b, vasopressin-stimulated pERK AlphaScreen. Potency, µM (titrated, usually from 57.5 µM), for the others: top-dose activity, negative = inhibition, hits mostly inhibitors. hit rate 0.99% among 72,000; also: % is scaled to controls: 0 for no effect and ±100 for the full control effect; nearly all actives have a fitted effect of over 55% in size
#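 Overnight-seeded V1b-HEK293 cells in 1% FBS got compound, then vasopressin (25 nM final, 5 min, 37C), then lysis buffer. AlphaScreen detection of phospho-ERK; activity normalized to basal and full-stimulation controls.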
# Bst PK mod: pyruvate kinase (B. stearothermophilus) modulation. Potency, µM. hit rate 1.2% among 51,000. AID 361. purified pyruvate kinase, luminescence ATP production; ribose 5-phosphate activator present at AC10; in the data active = potency below about 11 µM; inconclusive = mostly about 12 µM to 25 µM;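 the screen sought inhibitors and activators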;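 also: scaled between full activation by ribose 5 phosphate and full inhibition by luteolin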
# An asterisk follows results filed as active; i = inactive; ? = inconclusive; · = no result given; [ ] = dose if it differs, or a comment. Unless noted, calls follow the shape of the dose curve; as a rule, active = well fitted curve in the direction sought with a large enough effect; inconclusive = small, poorly fitted or top-dose-only effect, or another doubt; inactive = no such curve, though single readings can be large; an effect the other way counts as inactive or inconclusive. Potency is read from the fitted curve at half-maximal effect.
SMILES,Luciferase inh,GBA mod,HEK293 cAMP ctrl,TSHR ag,ERK AVP inh,Bst PK mod
NC(=O)c1cnn2c(C(F)(F)F)cc(-c3ccccc3)nc12,4%,>77,1%,12%,?,11*
CC(=O)OC[C@@H]1O[C@@H](O/N=C2/C[C@@H](O)[C@@H](O)[C@@H]3[C@@H]4C(=O)N(C5CCCCC5)C(=O)[C@H]4CC[C@@H]23)[C@H](OC(C)=O)[C@H](OC(C)=O)[C@@H]1OC(C)=O,0%[11.4 µM],·,-3%[11.4 µM],1%[11.4 µM],14%[11.5 µM],·
CC1CCN(C(=O)c2cc(-c3ccccc3O)on2)CC1,10µM*,·,16%,-14%,6%,·
Nc1c(C(=O)OCC2CCCO2)c2nc3ccccc3nc2n1C1CCCCC1 (stereo not given),-2%,?,12%,·,-18%,8.9*
Cn1c(C(=O)NCc2ccc3c(c2)OCO3)cc2sccc21,-1%,>77,?,?,-23%,>57
O=C(CSCc1cnn(-c2ccccc2)c1-n1cccc1)NCc1ccc2c(c1)OCO2,1%,>77,32µM*,?,22%,>57
CCOc1ccc2[nH]c(=O)c(C(c3nnnn3Cc3ccco3)N3CCC(C)CC3)cc2c1 (stereo not given),-3%,?,32µM*,?,-10%,>57
COc1cc(C2c3cc4c(cc3C(OC3OC5COC(C)O[C@@H]5C(O)C3O)C3COC(=O)C23)OCO4)cc(OC)c1O (stereo not given in full),·,·,·,·,14%,·
Cc1nc(Nc2ccc3c(c2)OCCO3)c2oc3ccccc3c2n1,-4%,>77,9%,·,16µM*,4.3*
CN(C)C(=O)c1ccc(-c2ccc3ncnc(NCc4cccs4)c3c2)cc1,-2%[2.29 µM],·,1%,14%,32µM*,·
FC(F)(F)c1cc(-c2ccco2)nc(-n2cnc3ccccc32)n1,2%,12*,?,?,-3%,>57
CCOc1cccc(-c2nnc3sc(COc4ccc(Cl)cc4)nn23)c1,2%,>77,16µM*,?,-4%,>57
COc1ccc(NC(=O)Cn2nnc(-c3ccccc3NC(=O)c3ccco3)n2)cc1,0%,7.2*,-6%,25%,-17%,>57
C=CCOc1ccc(/C=C/C(C)=N\O)cc1,16µM*,·,-3%,2%,-4%,·
Cc1ccc(C)c(Cn2c(CO)nc3ccccc32)c1,-1%,>77,25µM*,?,-7%,>57
COc1ccc(-c2nc(CSCC(=O)NCc3ccc4c(c3)OCO4)c(C)o2)cc1OC,1%,·,14%,8%,32µM*,·
Oc1c(/C=N/c2ncn[nH]2)ccc2ccccc12,-1%,·,6%,1%,-4%,·
O=C(c1ccco1)N1CCN(S(=O)(=O)c2ccc(S(=O)(=O)NC3CCCC3)cc2)CC1,3%,>77,?,?,4%,>57
N#Cc1cccc(NC(=O)N2CC3(CCN(C(=O)c4cnccn4)CC3)C2)c1,0%[11.4 µM],·,3%,1%,-6%,·
COc1ccc(NC(=O)Nc2cccs2)cc1OC,25µM*,>77,-3%,0%,?,i
COc1cccc(CNc2ccc(S(N)(=O)=O)cc2)c1OC,-9%,>77,20%,2%,-10%,>57
C/C=C/C1Oc2ccc(OC)cc2N2C(=O)C(C)C(OCOC)C12 (stereo not given),·,·,0%[11.4 µM],-2%[11.4 µM],15%[11.5 µM],·
CC(=O)OC1CC2C(C)(C)C(=O)[C@@H]3OC3[C@@]2(C)C2CC[C@]3(C)C(=CC(=O)OC3c3ccoc3)[C@]12C (stereo not given in full),·,·,·,·,11%,·
COc1ccc(CNc2nc(-c3c(C)noc3C)nc3ccccc23)c(OC)c1,1%[2.29 µM],·,?,?,?,·
CCOc1ncccc1C(=O)Oc1ccc2c(c1)OCO2,1%,i,?,?,-6%,>57
SMILES,Luciferase inh,GBA mod,HEK293 cAMP ctrl,TSHR ag,ERK AVP inh,Bst PK mod
O=C1C=CC(=Nc2cccc3c(N=C4C=CC(=O)O4)cccc23)O1,-19%[11.4 µM],·,3%[11.4 µM],22%[11.4 µM],19%[11.5 µM],·
Cc1cc(C)cc(/C=C/C2OCC(O)C2Oc2ccc(C3CCCC3)cc2)c1 (stereo not given),·,·,5%[11.4 µM],-1%[11.4 µM],-4%[11.5 µM],·
O=C1C=CC2=C3c4cc(O)c(O)cc4C[C@@]3(O)COC2=C1O,-11%[11.4 µM],·,1%,5%,·,·
C/C(=C(/CCO)SSC[C@@H]1CCCO1)N(C=O)Cc1cnc(C)nc1N,-3%[25.5 µM],·,?,?,11%[25.7 µM],·
Nc1nc(Cl)nc2c1ncn2[C@@H]1O[C@H](CO)[C@@H](O)[C@H]1O,0%[25.5 µM],·,·,·,10µM*,>26
CC(C)n1c(C(=O)OCC(=O)NCc2ccc3c(c2)OCO3)cc2occc21,4%,>77,16µM*,?,0%,>57
CCN1/C(=C/C(C)=O)Sc2ccc(OC)cc21,-7%,>77,-4%,-1%,-20%,>11

# Screening results deposited in PubChem BioAssay by National Center for Advancing Translational Sciences (NCATS).
